High-throughput results deposited in PubChem BioAssay by several laboratories.
Rows were chosen to be rich in hits. Some 22% of all compounds tested hit in one or more screens of this group.
CYP2C19 inh = blockers of cytochrome P450 2C19 activity – biochemical, luminescence, ADME assay, primary screen. CYP2C19 Supersomes, luciferin-H EGE luminescence, 30 min. AID 778, 2007. P33261. 21% of 96,000 active. inhibition, % at 5 µM;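 active = CYP2C19 inhibition above a set limit at 5 µM in the primary screen, cut at about 50% in these data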
CYP2C9 act = human CYP2C9 activators, primary screen, biochemical, luminescence. 1.4% of 96,000 active. activation factor at 5 µM. recombinant CYP2C9, luciferin-H conversion; active compounds read high; factor 1 = untreated enzyme, 0 = blocked. Cytochrome P450 2C9 (Homo sapiens), P11712;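 active = activation factor of 2 or more for CYP2C9 at a 5 µM dose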
Target sequence (P11712 whole entry, looked up): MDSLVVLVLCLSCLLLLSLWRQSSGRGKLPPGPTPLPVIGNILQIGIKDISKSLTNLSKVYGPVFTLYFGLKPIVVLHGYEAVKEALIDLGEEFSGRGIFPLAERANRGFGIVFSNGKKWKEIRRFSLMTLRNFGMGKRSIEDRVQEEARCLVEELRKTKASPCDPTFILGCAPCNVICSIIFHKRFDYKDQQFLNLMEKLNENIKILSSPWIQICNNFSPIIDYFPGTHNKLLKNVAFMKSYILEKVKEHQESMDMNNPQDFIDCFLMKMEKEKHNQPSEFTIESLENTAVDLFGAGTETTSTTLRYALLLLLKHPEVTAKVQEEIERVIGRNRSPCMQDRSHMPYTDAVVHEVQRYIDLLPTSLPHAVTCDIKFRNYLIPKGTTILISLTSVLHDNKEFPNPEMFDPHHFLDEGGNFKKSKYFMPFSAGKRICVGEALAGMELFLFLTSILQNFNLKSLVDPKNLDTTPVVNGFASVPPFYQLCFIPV
cytoskel mod = modifiers of F-actin cytoskeleton organization, primary screen, imaging, HUVEC, phalloidin staining, high-content imaging | 0.18% of 91,000 active | HUVEC TNFa F-actin phalloidin imaging | inhibition, % at 2 µM;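 active = inhibition above the batch mean plus 3 SD and confirmed as a hit by visual image inspection, cut at about 30% in these data, passing the limit was not always enough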
E-sel TNF inh = E-selectin induction blockers in HUVEC – imaging, immunofluorescence, high content, primary screen; HUVEC TNFa-induced E-selectin immunofluorescence; inhibition, % at 2 µM; 0.71% of 120,000 active;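 active = inhibition above the batch mean plus 3 SD, and confirmed as a hit on visual image review, cut at about 43% in these data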
CYP2C9 inh = blockers of cytochrome P450 2C9 activity – biochemical, luminescence, ADME assay, primary screen; CYP2C9 Supersomes, luciferin-H conversion; inhibition, % at 5 µM; 20% of 96,000 active;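 active = blocking of liver enzyme CYP2C9 beyond about 50% at 5 µM, limit read from the data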
CYP2C19 activ = human CYP2C19 activators, primary screen, biochemical, luminescence. 96,000 tested, under 10 active. activation factor at 5 µM. recombinant CYP2C19, luciferin-H EGE luminescence; active compounds read high; 0 = fully inhibited enzyme, 1 = untreated enzyme. Cytochrome P450 2C19 (Homo sapiens), P33261. AID 1025, 2008;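 active = activation factor of at least 2 at 5 µM in the primary screen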
Large screens that a line does not name were inactive.

Cc1csc(NC(=O)C2CCCN(S(=O)(=O)c3ccc4c(c3)oc(=O)n4C)C2)n1 (stereo not drawn)	CYP2C19 inh 51.6 (no result: E-sel TNF inh)
COc1cccc(C2=NOC(C(=O)NCc3ccccc3)C2)c1 (stereo not drawn)	CYP2C19 inh 50 (no result: E-sel TNF inh)
COc1ccc(NC(=O)CSc2nc(N)c3cc4c(nc3n2)CCCC4)c(OC)c1	CYP2C9 inh 81
COc1ccc(NC(=O)CN2CCCCC2)c([N+](=O)[O-])c1	none
C=CCn1c(SCC(=O)N2CC(=O)Nc3ccccc32)nc2scc(-c3cccs3)c2c1=O	CYP2C19 inh 63, CYP2C9 inh 83 (no result: E-sel TNF inh)
Cc1c(Cl)cccc1-c1ccc(/C=N/n2cnnc2)o1	CYP2C19 inh 88, CYP2C9 inh 71
COc1ccc(-c2noc(CN3CCC(Cc4ccccc4)CC3)n2)cc1	CYP2C19 inh 66, CYP2C9 inh 71
Cc1ccc(-c2nnc(SCC(=O)Nc3ccc(S(=O)(=O)N4CCCCCC4)cc3)o2)cc1	none
COc1ccccc1CNC(=O)c1nn(-c2ccc(C)cc2)c(=O)c2c1c1ccccc1n2C	CYP2C9 inh 65
CC(=O)NS(=O)(=O)c1cccnc1Nc1cccc(Cl)c1C	none (no result: CYP2C19 inh, CYP2C9 act, cytoskel mod, CYP2C9 inh, CYP2C19 activ)
COc1cc2cc(CN(C(=O)Nc3ccccc3)C3CCCC3)c(=O)[nH]c2cc1OC	CYP2C9 inh 55
Cc1ccc(-c2nn(CC(=O)NCC3CCCO3)c(=O)c3ccccc23)cc1 (stereo not drawn)	none
Cc1ccc(S(=O)(=O)N(Cc2ccccc2)c2ccccc2C(=O)NCc2ccco2)cc1	CYP2C9 inh 99
c1ccc2c(c1)CCN(c1ncnc3nc[nH]c13)C2	none (no result: cytoskel mod)
O=C1C(NS(=O)(=O)c2ccc(Cl)cc2)=C(N2CCCCC2)C(=O)c2ccccc21	none (no result: CYP2C19 inh, CYP2C9 act, cytoskel mod, CYP2C9 inh, CYP2C19 activ)
OC(C#CCN1CCOCC1)(c1ccccc1)C1CC1 (stereo not drawn)	CYP2C19 inh 57.3
COc1cccc(CNC(=O)c2cc3ccccn3n2)c1	CYP2C19 inh 66.2 (no result: E-sel TNF inh)
Cc1cc(C)nc(SCc2ccc(F)cc2)n1	none (no result: CYP2C19 inh, CYP2C9 act, cytoskel mod, CYP2C9 inh, CYP2C19 activ)
Cc1ccc(C(=O)Nc2cc(C)c(OCC(=O)N3CCOCC3)c(C)c2)cc1	CYP2C9 inh 78
COc1ccc(-c2noc(CCC(=O)NCCN3CCN(c4ccccc4F)CC3)n2)cc1	CYP2C9 inh 69
CCCn1c(C(O)c2ccc3c(c2)OCO3)nc2ccccc21 (stereo not drawn)	CYP2C19 inh 98, CYP2C9 inh 60
COc1cc(C(=O)Oc2ccccc2/C=N/NC(=O)c2ccc(Cl)cc2)cc(OC)c1OC	none (no result: CYP2C19 inh, CYP2C9 act, cytoskel mod, CYP2C9 inh, CYP2C19 activ)
CCCc1nn(C)c2c1C(c1ccncc1)C(C#N)=C(N)O2 (stereo not drawn)	CYP2C9 inh 72 (no result: E-sel TNF inh)
O=C(Nc1cc(F)ccc1F)C1CCCO1 (stereo not drawn)	none
CCCSc1nnc2n(C)c(=O)c3c4c(sc3n12)CCC4	CYP2C19 inh 53, CYP2C9 inh 61 (no result: cytoskel mod)
COc1ccc(-c2noc(CSc3nc4ccccc4c(=O)n3-c3ccccc3)n2)cc1OC	CYP2C9 inh 69
COc1ccc2[nH]c(=O)c(CN(Cc3cccs3)Cc3nnnn3Cc3ccccc3)cc2c1	none
O=C(NCCc1ccncc1)C(F)(F)F	none
CCOP(=O)(OCC)C(NCc1ccccc1)c1ccc(Br)cc1 (stereo not drawn)	CYP2C19 inh 54.2
CCOC(=O)C1CCCn2c1nc1sc3c(c1c2=O)CCCC3 (stereo not drawn)	CYP2C19 inh 66, CYP2C9 inh 77
Cc1ccc(S(=O)(=O)NCCCCCC(=O)Nc2ccccc2)cc1	none (no result: CYP2C19 inh, CYP2C9 act, cytoskel mod, CYP2C9 inh, CYP2C19 activ)
Cc1cc(NC(=O)COc2ccccc2)n(-c2ccccc2)n1	none (no result: E-sel TNF inh)
COc1cccc(CN2CCN(S(=O)(=O)c3ccc(NC(C)=O)cc3)CC2)c1OC	none (no result: CYP2C19 inh, CYP2C9 act, cytoskel mod, CYP2C9 inh, CYP2C19 activ)
Cc1coc(NC(=O)CSc2nc(-c3ccc(Cl)cc3)cc(C(F)(F)F)c2C#N)n1	none
Cc1cc(C)n(-c2ccc([N+](=O)[O-])cc2-c2nn[nH]n2)n1	none (no result: CYP2C19 inh, CYP2C9 act, cytoskel mod, CYP2C9 inh, CYP2C19 activ)
O=C(COc1ccccc1F)Nc1nnc(-c2ccncc2)s1	CYP2C19 inh 93.3, CYP2C9 inh 95.3
CCn1c(NN)nc2sc3c(c2c1=O)CCC3	CYP2C19 inh 75, CYP2C9 inh 79
COc1cc(-n2nc(C)c3c2OC(N)=C(C#N)C3c2ccccc2)c(Cl)c(Br)c1O (stereo not drawn)	CYP2C19 inh 99, CYP2C9 inh 99
O=c1c2cnn(-c3ccccc3)c2ncn1CCc1ccccc1	none (no result: CYP2C19 inh, CYP2C9 act, cytoskel mod, CYP2C9 inh, CYP2C19 activ)
CSc1cccc(NC(=O)CCCOc2ccccc2)c1	none (no result: CYP2C19 inh, CYP2C9 act, cytoskel mod, CYP2C9 inh, CYP2C19 activ)
O=C(Nc1ccc2c(c1)OCO2)c1c(Cl)nc2sccn12	none
CCc1ccc(C2CC(c3ccco3)=NN2S(C)(=O)=O)cc1 (stereo not drawn)	CYP2C19 inh 62.4
CCOC(=O)c1nnn(-c2nonc2N)c1CNc1ccccc1	CYP2C9 inh 53 (no result: cytoskel mod)
S=C(c1ccc(N2CCOCC2)cc1)N1CCCCC1	none (no result: CYP2C19 inh, CYP2C9 act, CYP2C9 inh, CYP2C19 activ)
COc1c(OC(C)=O)ccc(/C=C/c2ccc3cccc(OC)c3n2)c1[N+](=O)[O-]	none (no result: CYP2C19 inh, CYP2C9 act, cytoskel mod, CYP2C9 inh, CYP2C19 activ)
O=C(CN(C1CCCCC1)S(=O)(=O)c1ccc(F)cc1)NCCCO	none (no result: E-sel TNF inh)
O=C(COC(=O)CCC(=O)c1ccc(Cl)cc1)NCC1CCCO1 (stereo not drawn)	CYP2C19 inh 58.8
CSc1ccc(CN2CCCC(CO)(Cc3ccccc3)C2)cc1 (stereo not drawn)	none (no result: CYP2C19 inh, CYP2C9 act, cytoskel mod, CYP2C9 inh, CYP2C19 activ)
COc1ccccc1C1CC(c2ccc(Cl)cc2Cl)Nc2nc(N)nn21 (stereo not drawn)	CYP2C19 inh 83 (no result: E-sel TNF inh)
CN(C)c1cccc(C(=O)OCC(=O)NCC2CCCO2)c1 (stereo not drawn)	CYP2C19 inh 66.6, CYP2C9 act 2.6 (no result: E-sel TNF inh)
Cc1cc(=O)[nH]c(SCC(=O)Nc2ccccc2C#N)c1C#N	CYP2C19 inh 64, CYP2C9 inh 71
O=C(CN(Cc1ccc2c(c1)OCO2)C(=O)CSc1nc2ccccc2o1)NC1CCCCC1	CYP2C19 inh 97.5, CYP2C9 inh 96.0 (no result: E-sel TNF inh)
COc1ccc2[nH]cc(C(=O)CN3CCCC(C)C3)c2c1 (stereo not drawn)	none
O=C(NN=C1CCCCCC1)c1cn(-c2ccccc2)nc1-c1ccccc1	none (no result: CYP2C19 inh, CYP2C9 act, cytoskel mod, CYP2C9 inh, CYP2C19 activ)
O=C(COc1ccccc1)Nc1ccc(S(=O)(=O)N2CCCC2)cc1	none (no result: E-sel TNF inh)
CC(C)OC(=O)CCc1nc2ccccc2[nH]c1=O	CYP2C19 inh 76
O=C(c1cnn2c(C(F)F)cc(-c3ccccc3)nc12)N1CCc2ccccc2C1	none (no result: CYP2C19 inh, CYP2C9 act, cytoskel mod, CYP2C9 inh, CYP2C19 activ)
CC1CCN(C(=S)NCCc2ccccc2)CC1	CYP2C19 inh 73
COC(=O)c1cncc(O)c1	none
